About 83,000 compounds went through this panel and 20% of them were active in at least one assay; those are over-represented in the sample as a whole.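 A percent growth of 40 corresponds to 60% growth inhibition; 0 means no net growth; -100 means all cells died. Active threshold: below 10.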 A number with no mark means an inactive call. Activity calls are given as the source filed them.
How the values were obtained:
Test in all cases: NCI-60 one-dose screen, 48 h (100 = growth as untreated, 0 = no growth, -100 = all killed)
Conditions in all cases: 10 µM unless noted
[1] = test system: SR leukemia
[2] = test system: RPMI-8226 leukemia
[3] = test system: OVCAR-8 ovarian
[4] = test system: OVCAR-5 ovarian
[5] = test system: SK-OV-3 ovarian
[6] = test system: IGROV1 ovarian
[7] = test system: OVCAR-3 ovarian
[8] = test system: HS 578T breast
[9] = test system: NCI/ADR-RES ovarian
[10] = test system: T-47D breast
[11] = test system: BT-549 breast
[12] = test system: MDA-MB-435 melanoma
[13] = test system: SW-620 colon
[14] = test system: MCF7 breast
[15] = test system: HCT-116 colon
[16] = test system: HCC-2998 colon
[17] = test system: KM12 colon
[18] = test system: OVCAR-4 ovarian

Structure (SMILES) | growth [1] | growth [2] | growth [3] | growth [4] [%] | growth [5] [%] | growth [6] | growth [7] | growth [8] [%] | growth [9] | growth [10] | growth [11] | growth [12] | growth [13] | growth [14] | growth [15] | growth [16] | growth [17] [%] | growth [18]
CCC(CC)NCC(C)(C)O | 93.4% | 107% | 99% | 108 | 110 | 98% | 119% | 107 | 106% | 123% | 106% | 108% | 107% | 97.9% | 103% | 92.2% | 104 | –
N#C/C(=C\c1ccc([N+](=O)[O-])s1)c1nc2cc(Br)ccc2s1 | -18.3% (active) | -43.5% (active) | -19.7% (active) | 20.5 | 10.1 | -32.7% (active) | -28.6% (active) | – | -28.5% (active) | 4.46% (active) | -13% (active) | 0.206% (active) | – | -14.2% (active) | -66.4% (active) | -8.27% (active) | 16.2 | -11.6% (active)
CCCCOc1ccc(/C(C)=N/Nc2cc(C)nc3ccc(Br)cc23)cc1 | -8.75% (active) | 57.9% | 88.4% | 113 | 89.4 | 85.7% | 101% | 96.6 | 99.2% | 85.5% | 107% | 92.8% | 5.89% (active) | 21.3% | 27.7% | 45.8% | 62.9 | –
COc1ccc(-c2[nH][nH]c(=O)c2-c2nc3ccccc3s2)cc1 | 99.2% | 99.4% | 106% | 105 | 106 | 105% | 110% | 107 | 97.7% | 109% | 97.6% | 101% | 101% | 93.9% | 101% | 99.6% | 101 | –
Oc1ccc(OCCOc2ccc(O)cc2)cc1 | 45.7% | 66.9% | 42.4% | 69.4 | 95.1 | 71.4% | 70.2% | 109 | 24.3% | 72.5% | 54.7% | 47.2% | 50.2% | 55.7% | 55.9% | 47.1% | – | –
COc1ccc(C(=O)C2C(C#N)C(C#N)C3c4ccccc4C=CN23)cc1 (stereo not given) | 105% | 73.1% | -4.32% (active) | 101 | 93.6 | 81% | 92.2% | 95.1 | 87.9% | 61.5% | 95% | 96.1% | 99.7% | 91.3% | 86.1% | 101% | 98.3 | –
CCOC(=O)c1nc2c3ccccc3ccn2c1C(=O)OCC | 103% | 96.4% | 111% | 98 | 109 | 96.5% | 106% | – | 96% | 98.2% | 103% | 105% | – | 95.9% | 104% | 103% | 100 | 107%
CCOC(=O)c1cc(C(=O)c2ccc(OC)cc2)n2ccc(/C=C/c3cc[n+](CC(=O)c4ccc(OC)cc4)cc3)cc12 | -29.5% (active) | 10.4% | 21.1% | 87.1 | 109 | 63.1% | 60.9% | 105 | 98.1% | 36.3% | 86% | 77% | 5.72% (active) | -62.6% (active) | 3.01% (active) | 36.7% | 91.9 | –
O=C1Nc2cc(-c3ccc(NC(=O)C4CC4)cc3)ccc2/C1=C/c1ccc[nH]1 | 44.8% | 93.6% | 110% | 98 | 105 | 99.2% | 110% | 110 | 106% | 21.7% | 104% | 99.9% | 113% | 12.8% | 104% | 111% | – | –
COc1ccc(/C=C2\Oc3cc(OCCCCCN4CCCCC4)ccc3C2=O)cc1OC | -26.1% (active) | 76.1% | 83.3% | 95.9 | 104 | 94.3% | 82.8% | – | 84% | 72.4% | 69.4% | 99.2% | -61.3% (active) | 70.9% | – | 94.7% | 80.4 | 48.1%
COc1ccc(Cc2cnc(NC(=O)c3ccc4c(c3)OCCO4)s2)cc1 | 3.32% (active) | 15.8% | 16.9% | 26.1 | 33.4 | 20.2% | 6.58% (active) | – | -1.17% (active) | 42.8% | 43.6% | 4.11% (active) | 31.4% | 9.58% (active) | – | 18.8% | 10.3 | 41.2%
CCCCCN1C=C/C(=C\C(=O)N(C)c2ccccc2Br)c2ccccc21 | 74.3% | 73.6% | 88.7% | 96 | 94 | 98.5% | 97.4% | – | 100% | 77.3% | 116% | 99.4% | 97% | 94.3% | – | 102% | 98.4 | 83.5%
CCOC(=O)c1cc(C(=O)c2ccc(Br)cc2)n2ccc(/C=C/c3cc[n+](CC(=O)c4ccc(OC)cc4)cc3)cc12 | -2.64% (active) | 45.7% | 59.9% | 102 | 114 | 86% | 102% | 129 | 87.5% | 90.1% | 109% | 101% | 48.6% | -9.87% (active) | 37.7% | 95.1% | 99.2 | –
COc1cccc(-c2nc3occn3c2-c2ccnc(NCCNS(=O)(=O)c3ccc(C(F)(F)F)cc3)n2)c1 | 96.6% | 69.2% | 90.8% | 116 | 103 | 80.6% | 96.7% | – | – | 41.1% | 96.5% | 70.4% | 113% | 80.9% | 92.9% | 133% | 98.9 | 83.7%
COc1ccc2c(c1)oc1c(C)c3c(c(C)c12)C(=O)N(CCN1CCOCC1)C3=O | 85.8% | 92.2% | 92% | 92.6 | 114 | 91.4% | 106% | 102 | 104% | 106% | 97.6% | 105% | 93% | 109% | 83% | 111% | – | –
CC(=O)c1cc2c(N)c(C(=O)Nc3cccc4ccncc34)sc2nc1C | 49.8% | 103% | 108% | 106 | 93.4 | 101% | 103% | 91.3 | 108% | 97.1% | 102% | 6.83% (active) | 101% | 83.7% | 102% | 107% | 101 | –
OCc1cnccc1NCCCCOc1ccc(Oc2ccccc2)cc1 | 31.7% | 24.7% | 65.1% | 84.1 | 87.2 | 72.7% | 66.6% | – | 65.8% | 35.4% | 62.6% | 59.9% | 49.2% | 33.2% | 31.3% | 89.6% | 64.8 | 63.2%

Source: PubChem BioAssay (NCI)
